SK-BR-3 tox 24h – SK-BR-3 proliferation inhibitors, primary screen, cell-based, human, 24 h; SK-BR-3 viability, CellTiter-Glo ATP luminescence; active compounds read low; viability, % at 10 µM; 41,000 tested, 0.47% active;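 active means viability at or below the median of all test compounds minus 3 SD, in both replicates if run twice, cut at about 45% in these data; inconclusive means duplicate replicates that disagree with each other; inactive means viability above that cutoff in every replicate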
HER2 expr 66K – inhibitors of Her2 protein expression, primary screen, SKBR-3 cells, AlphaScreen, 66K library. 65,000 tested, 0.69% active. HER2 level % of control, % at 10 µM. SKBR-3 HER2 protein level, 18-24 h; active compounds read low. Receptor tyrosine-protein kinase erbB-2 (Homo sapiens), P04626;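 active means HER2 level under 5% of the carrier-only control; inconclusive means no clear call, values can overlap the other calls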;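 further: lower value means stronger loss of Her2 protein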
PKA inh – inhibitors of human PKA kinase activity, primary screen, biochemical, ATP-depletion luminescence, Kemptide substrate | cAMP-dependent protein kinase catalytic subunit alpha (Homo sapiens), P17612 | inhibition, % at 6 µM | PKA Kemptide phosphorylation, Kinase-Glo ATP luminescence | 65,000 tested, 0.1% active;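 active means inhibition above the screen-wide mean inhibition plus 3 SD, cut at about 21% in these data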
Hsp90 block – tumor Hsp90 inhibitors, primary screen, cell lysate, fluorescence polarization, NCI-N417 lysate; Cy3B-geldanamycin FP displacement; inhibition, % at 30 µM; 64,000 tested, 0.35% active; AID 429, 2006;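 active means inhibition above 50%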
WNV protease inh – inhibitors of WNV NS2B-NS3 protease, primary screen, biochemical, fluorogenic substrate. 65,000 tested, 0.18% active. fluorogenic substrate Ex360/Em465; active compounds read low. z-score (no concentration beside the values). Genome polyprotein (West Nile virus), P06935; in the data active means z-score below about -3
ROCK2 inh – inhibitors of human ROCK2 kinase, primary screen, biochemical, high-throughput, luminescence; Rho-associated protein kinase 2 (Homo sapiens), O75116; purified ROCK2, Kinase-Glo ATP depletion luminescence; inhibition, % at 6 µM; 60,000 tested, 0.35% active; AID 604, 2007;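 active means inhibition above the screen-wide mean inhibition plus 3 SD, cut at about 18% in these data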
Of the large screens only hits and unclear results are named; the others gave an inactive call. Only some compounds are listed: those with a hit (about 1.6% of all), similar ones and a draw of the others.

Cc1cc(-n2c(C)cc(C(=O)CSc3nnnn3-c3ccc(Cl)cc3)c2C)no1	HER2 expr 66K -7.5 (no result: SK-BR-3 tox 24h)
CCOC(=O)C1=C(CSc2nc(-c3ccncc3)ccc2C#N)OC(N)=C(C#N)C1c1cccnc1 (stereo unspecified)	ROCK2 inh 20.8
O=C(CC1(C(F)(F)F)OCCO1)Nc1ccc2c(c1)OCO2	none (no result: SK-BR-3 tox 24h)
COc1cccc(C(=O)NC2(C(F)(F)F)N=C3SCCN3C2=O)c1 (stereo unspecified)	WNV protease inh -4.8
COc1ccc(C2CC(c3cccc(C)c3)n3ncnc3N2)cc1 (stereo unspecified)	WNV protease inh -4.09 (no result: SK-BR-3 tox 24h)
O=C(NCCCn1ccnc1)c1cc(S(=O)(=O)N2CCOCC2)c(Cl)cc1Cl	HER2 expr 66K -32 (no result: Hsp90 block, ROCK2 inh)
Clc1ccc(OCCN2CCN(c3ncnc4sccc34)CC2)cc1	PKA inh 36 (no result: SK-BR-3 tox 24h)
CCCC(=O)Nc1ccc(NC(=O)C23CC4CC(CC(C4)C2)C3)cn1	WNV protease inh -4.8
COC(=O)C1CCN(C(=O)c2ccccc2Oc2ccccc2)CC1	none (no result: SK-BR-3 tox 24h)
c1cc2c(cc1Nc1nc(-c3ccc4c(c3)OCO4)cs1)OCCO2	ROCK2 inh 24 (no result: SK-BR-3 tox 24h)
c1ccc2c(c1)CCN2CCN1CCc2ccccc21	none (no result: SK-BR-3 tox 24h)
COc1cccc(C2CC(c3cccc(C)c3)n3ncnc3N2)c1 (stereo unspecified)	none (no result: SK-BR-3 tox 24h)
CCN(CC)CCCNc1cc(OC)c(Nc2ccccc2)c2cccnc12	Hsp90 block 129.5 (no result: SK-BR-3 tox 24h, HER2 expr 66K, PKA inh, WNV protease inh, ROCK2 inh)
CCN(CC)c1ccc2c(c1)oc(=O)c1c(Cl)cc(=O)oc12	HER2 expr 66K -17.1 (no result: SK-BR-3 tox 24h)
CCOc1ccc(CNc2ccc3c(c2)ncn3C)cc1	HER2 expr 66K -17.4
Cn1c(=O)c(C(=O)CSc2nncs2)c(N)n(Cc2ccccc2)c1=O	none (no result: SK-BR-3 tox 24h)
CCc1ccc(CNc2ccc(N3CCN(C(C)=O)CC3)cc2)cc1	Hsp90 block 57.4
O=C(CCCc1ccccc1)NCc1cn2ccsc2n1	none (no result: SK-BR-3 tox 24h)
COCc1nc2c([nH]1)c(=O)n(C)c(=O)n2CC(C)C	none (no result: SK-BR-3 tox 24h, HER2 expr 66K, PKA inh, WNV protease inh, ROCK2 inh)
COc1cc2c(C(=O)NCc3ccc4c(c3)OCO4)cn(CC(C)C)c(=O)c2cc1OC	SK-BR-3 tox 24h 25
COc1cc(NC(C)=O)c2ncccc2c1	none (no result: SK-BR-3 tox 24h, HER2 expr 66K, PKA inh, WNV protease inh, ROCK2 inh)
COc1ccc(N2CSC3=C(C#N)C(c4ccc(OC)c(OC)c4)CC(=O)N3C2)c(OC)c1 (stereo unspecified)	Hsp90 block 77 (no result: SK-BR-3 tox 24h)
Nn1cc(-c2ccccc2)nc1SCC(=O)NCCN1C(=O)CSC1=O	none (no result: SK-BR-3 tox 24h)
COc1ccc(-c2oc3ncnc(NCCCN4CCOCC4)c3c2-c2ccc(OC)cc2)cc1	HER2 expr 66K -2.9
CCCN1CCCc2cc(CN)ccc21	Hsp90 block 80
Cn1c(=O)[nH]c(=O)c2c1nc(N1CCOCC1)n2CCSc1ncccn1	none
CC1=NCCN1S(=O)(=O)c1cc(Cl)ccc1Cl	none
O=c1c(-c2ccc3c(c2)OCCO3)coc2c(CN3CCOCC3)c(O)ccc12	Hsp90 block 72.2
O=C(c1ccccc1)c1ccc2nc[nH]c2c1	ROCK2 inh 33
Cc1nc(NC(=O)c2ccco2)sc1C(=O)Nc1ccc(Br)cc1	HER2 expr 66K -3.0 (no result: SK-BR-3 tox 24h)
COc1cc(/C=N\n2nnnc2N)ccc1OCc1ccc(F)cc1	ROCK2 inh 18 (no result: SK-BR-3 tox 24h)
Brc1ccc([C@H]2CN3CCSC3=N2)cc1	none (no result: SK-BR-3 tox 24h, HER2 expr 66K, PKA inh, WNV protease inh, ROCK2 inh)
CC(C)C[C@H](NC(=O)C1OC1C(=O)O)C(=O)NCCCCN=C(N)N (stereo partly specified)	none (no result: SK-BR-3 tox 24h, HER2 expr 66K, PKA inh, WNV protease inh, ROCK2 inh)
Cc1cccc2cc(=O)[nH]c(C)c12	ROCK2 inh 18
COc1cccc(C(=O)NC2CC3CCCC(C2)N3CC(=O)Nc2ccc(N(C)C)cc2)c1 (stereo unspecified)	none (no result: Hsp90 block, WNV protease inh, ROCK2 inh)
C=CCN=C(NC#N)SCc1ccccc1Cl	HER2 expr 66K -4.6
c1ccc(Cn2ncc3c2ncn2c(-c4ccncc4)nnc32)cc1	PKA inh 76
Cc1cccc(C)c1OCC(O)CNS(=O)(=O)c1ccccc1C(=O)N1CCCCC1 (stereo unspecified)	none
c1ccc(CNC2=NCCC2)nc1	HER2 expr 66K -27.4 (no result: SK-BR-3 tox 24h)
CSc1ccc(N2C(=O)NC3(CCCCC3)C2=O)cc1	none
Cc1cc(NC(=O)CN2CCN(c3ccccc3F)CC2)nc2c1c(=O)oc1ccccc12	none (no result: SK-BR-3 tox 24h)
O=C(O)Cc1ccc(O)c(O)c1	none (no result: SK-BR-3 tox 24h, HER2 expr 66K, PKA inh, WNV protease inh, ROCK2 inh)
COc1ccc(C(=O)c2no[n+]([O-])c2C(=O)c2ccc(OC)cc2)cc1	HER2 expr 66K -22
CCN(CC(=O)Nc1ccccc1OC)C(=O)C1CC2C=CC1C2 (stereo unspecified)	WNV protease inh -7.5 (no result: SK-BR-3 tox 24h)
Cc1nc2sc3c(c2c2nc(-c4ccco4)nn12)CC(C)(C)OC3	none
CCN1CCN(c2ncnc3c2cnn3-c2ccc(Cl)cc2)CC1	none (no result: SK-BR-3 tox 24h)
COc1cccc(C(=O)NC2CC3CCCC(C2)N3CC(=O)Nc2ccccc2)c1 (stereo unspecified)	Hsp90 block 95
Oc1ccc(Nc2nc(-c3ccc(O)cc3)cs2)cc1	none
CCOc1nc(OCC)nc(N2CCC(C)CC2)n1	none (no result: SK-BR-3 tox 24h)
Brc1cccc(-c2cnc3n2CCCCC3)c1	WNV protease inh -4.2
Cn1nnc2cc(C(=O)NCc3ccc4c(c3)OCO4)ccc21	none
COc1ccccc1-n1c(C)nnc1SCC(N)=O	none
Cc1ccc(NC(=O)CCn2nc(C)cc2C)c(C)c1	none
O=c1[nH]cnc2cc(Cl)ccc12	ROCK2 inh 18
COc1ccc(C(=O)CCN2CCCCCC2)cc1	none
CCOC(=O)c1c(C)[nH]c(C(=O)C(C)OC(=O)c2cccc(OCc3c(C)noc3C)c2)c1C (stereo unspecified)	none (no result: SK-BR-3 tox 24h)
CCC(CC)C1C(C#N)=C(N)Oc2n[nH]c(C)c21 (stereo unspecified)	none
O=C(CCN1CCC(c2ccccc2)C1)c1cccs1 (stereo unspecified)	HER2 expr 66K -45
COc1cc(Cn2c(-c3nonc3N)nc3ccccc32)ccc1C	SK-BR-3 tox 24h 35
CCc1ccc(N2CSC3=C(C#N)C(c4cccs4)CC(=O)N3C2)cc1 (stereo unspecified)	none
C[C@H](Cc1ccccc1)Nc1ncnc2c1ncn2[C@@H]1O[C@H](CO)[C@H](O)C1O (stereo partly specified)	none (no result: SK-BR-3 tox 24h, HER2 expr 66K, PKA inh, WNV protease inh, ROCK2 inh)
COc1ccc(S(=O)(=O)Nc2ccc3c(c2)OCO3)cc1OC	Hsp90 block 51
CCNC(=O)[C@H]1O[C@@H](n2cnc3c(N)nc(NCCc4ccc(CCC(=O)O)cc4)nc32)C(O)[C@H]1O (stereo partly specified)	none (no result: SK-BR-3 tox 24h, HER2 expr 66K, PKA inh, WNV protease inh, ROCK2 inh)
COc1ccc2c(=O)c3c(=O)n(Cc4ccco4)c(-c4ccccc4)nc3oc2c1	none
CCn1c(C)cc(=S)c2ccccc21	HER2 expr 66K -19
C=CCN1CCc2c(cc(O)c(O)c2Br)[C@@H](c2ccccc2)C1	Hsp90 block 80.6 (no result: SK-BR-3 tox 24h, HER2 expr 66K, PKA inh, WNV protease inh, ROCK2 inh)
Fc1ccc(-c2nnc(-c3ccc(Cl)cc3Cl)o2)cc1	none (no result: SK-BR-3 tox 24h)
O=C(CCN1C(=O)c2cccnc2C1=O)NC1CCCCCC1	HER2 expr 66K -17
c1ccc2[nH]c(SCc3ccc(-c4nnco4)cc3)nc2c1	Hsp90 block 93.5 (no result: SK-BR-3 tox 24h)
